# Source: PubChem (National Center for Advancing Translational Sciences (NCATS))
# TrxR1 inh – qHTS Assay for Inhibitors of Mammalian Selenoprotein Thioredoxin Reductase 1 (TrxR1): qHTS; Thioredoxin reductase 1, cytoplasmic (Rattus norvegicus), O89049; recombinant rTrxR1, NADPH fluorescence consumption, selenite substrate; Potency, µM (titrated, usually from 114 µM), for inactives: at the top dose activity change, negative = inhibition, hits mostly inhibitors; actives 1% (n = 390,000); AID 588453, 2011; also: nearly all actives have a fitted effect of over 65% in size
# Target sequence (O89049 whole entry, looked up): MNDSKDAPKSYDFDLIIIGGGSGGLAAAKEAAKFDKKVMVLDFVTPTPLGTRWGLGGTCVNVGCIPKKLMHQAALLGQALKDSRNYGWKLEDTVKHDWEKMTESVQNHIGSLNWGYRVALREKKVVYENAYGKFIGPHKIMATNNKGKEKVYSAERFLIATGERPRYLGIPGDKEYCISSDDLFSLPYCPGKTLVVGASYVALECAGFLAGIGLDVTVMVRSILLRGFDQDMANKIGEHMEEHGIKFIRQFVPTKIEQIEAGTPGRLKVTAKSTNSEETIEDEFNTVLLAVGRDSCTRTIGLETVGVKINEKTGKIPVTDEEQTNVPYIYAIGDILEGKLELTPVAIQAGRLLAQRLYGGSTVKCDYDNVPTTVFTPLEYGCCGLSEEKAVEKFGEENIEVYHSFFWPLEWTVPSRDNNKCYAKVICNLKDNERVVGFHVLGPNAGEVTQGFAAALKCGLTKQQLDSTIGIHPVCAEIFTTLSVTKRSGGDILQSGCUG
#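 Rat TrxR1 (90 nM in the dispensed reagent) was pre-reduced with 400 uM NADPH for 5 min at room temperature, then incubated with compound for 15 min. After 400 uM selenite was added, NADPH fluorescence (Ex 340/Em 450 nm) was followed for 8 min.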
# PLK1 PBD block – qHTS for Inhibitors of PLK1-PDB (polo-like kinase 1 - polo-box domain): Primary Screen | Potency, µM, inactives show max response, negative = inhibition, actives largely listed as inhibitors | Plk1 PBD binding of FITC phosphopeptide, fluorescence polarization | actives 2.8% (n = 360,000) | Serine/threonine-protein kinase PLK1 (Homo sapiens), P53350 | AID 720504, 2013; also: series mostly up to about 57 µM; nearly all actives have a fitted effect of over 65% in size
# TrxR1 substrate – qHTS Assay for Substrates of Mammalian Selenoprotein Thioredoxin Reductase 1 (TrxR1): qHTS | actives 0.01% (n = 390,000) | Potency, µM (top dose mostly 114 µM), without a hit: at the top dose activity change, negative = substrate turnover | purified TrxR1 substrate turnover, NADPH consumption readout | AID 588456, 2011; also: nearly all actives have a fitted effect of over 50% in size
#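 Rat TrxR1, dispensed at 90 nM, was prereduced with 400 uM NADPH (final) for 5 min at ~22 deg C, then incubated with compound 15 min before 400 uM selenite. A first-read NADPH fluorescence drop versus no-compound background flagged substrates.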
# VDR inh – Inhibitors of the vitamin D receptor (VDR): qHTS. Vitamin D3 receptor (Homo sapiens), P11473. VDR-SRC2-3 peptide fluorescence polarization, 2 h. Potency, µM, for inactives: max response, negative = inhibition, usual class: inhibitors. actives 0.93% (n = 400,000)
#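 Two reagent solutions held at 4 deg C in the dark were dispensed, compounds pinned at 23 nl, and the mixture incubated 2 h at room temperature. Read-out: fluorescence polarization of VDR–SRC2-3 peptide binding.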
# Sfp inh – qHTS Assay for Inhibitors of Bacillus subtilis Sfp phosphopantetheinyl transferase (PPTase). 4'-phosphopantetheinyl transferase ffp (Bacillus subtilis), Q9F4F7. Biochemical Sfp PPTase activity, qHTS. Potency, µM, without a hit: largest response in the series, negative = inhibition, hits mostly inhibitors. actives 3.5% (n = 310,000);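 also: the enzyme is Sfp with the accession as filed and its product quenches rhodamine fluorescence; 0% = enzyme reaction without inhibitor and -100% = no enzyme wells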
#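 Buffer: 50 mM Hepes-Na pH 7.6, 10 mM MgCl2, 0.01% Nonidet P-40, 0.01% BSA. Enzyme 15 nM, pre-exposed to compound 15 min; substrates then added and fluorescence change tracked over 30 min.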
# IDH1 R132H inh – qHTS for Inhibitors of mutant isocitrate dehydrogenase 1 (IDH1): qHTS | Isocitrate dehydrogenase [NADP] cytoplasmic (Homo sapiens), O75874 | IDH1-R132H enzyme, NADPH consumption, diaphorase/resazurin fluorescence | Potency, µM (top dose mostly 76.6 µM), for the others: at the highest dose activity change, negative = inhibition, hits mostly inhibitors | actives 0.093% (n = 390,000) | AID 602179, 2012; also: nearly all actives have a fitted effect of over 65% in size
#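 IDH1-R132H (0.5 ug/mL) preincubated 30 min with compound, then NADPH (0.016 mM) and alpha-KG (2 mM) added; 80 min at RT, pH 7.5. Remaining NADPH coupled via diaphorase/resazurin to fluorescence (540/590 nm); concentration-response curves normalized to no-enzyme control.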
# * marks the source's active call; other numbers are inactive results; ? = inconclusive; . = no result shown; ! = repeats disagree; [ ] = remark or other dose. Compounds with a hit are over-represented: about 5.2% of the library has one in this group of screens. Calls follow the shape of the dose curve; as a rule, active = well fitted curve in the direction sought with a large enough effect; inconclusive = small, poorly fitted or top-dose-only effect, or another doubt; inactive = no such curve, though single readings can be large; an effect the other way counts as inactive or inconclusive. Unless noted, % is scaled to controls: 0 for no effect and ±100 for the full control effect; potency is read from the fitted curve at half-maximal effect.
SMILES,TrxR1 inh,PLK1 PBD block,TrxR1 substrate,VDR inh,Sfp inh,IDH1 R132H inh
Brc1cccc(/C=N/Nc2nc(N3CCCCC3)nc(N3CCCCC3)n2)c1,.,.,.,.,15%,.
COc1ccc(CNCCC(c2ccc(F)cc2)c2ccc(OC)cc2)cc1 (configuration not stated),10%,2%,0%,6%,-8%,0%
O=C(Nc1ccc(F)c(Cl)c1)c1cc(C2CCCN(C(=O)CCc3ccccc3)C2)on1 (configuration not stated),.,0%,.,.,.,.
COC(=O)CC1C(=O)NCCN1C(=O)c1ccc2oc(C(C)C)nc2c1 (configuration not stated),-11%,30µM*,-6%,?,14%,7%
CC(Sc1nc2cc([N+](=O)[O-])ccc2n1-c1ccc(F)cc1)C(=O)NCc1ccc2c(c1)OCO2 (configuration not stated),-11%,?,-12%,-19%,2.2µM*,1%
O=[N+]([O-])c1cccc(S(=O)(=O)N2CCCCC2)c1,23%,4%,-5%,-8%,19%,11%
CCOC(=O)CN1C(=O)S/C(=C\c2ccc(-c3ccc(C(=O)O)c(Cl)c3)o2)C1=O,-22%,-23%,-6%,?,50µM*,7%
CN1CCc2c(OCC(=O)N3N=C(c4cccs4)CC3c3ccc(F)cc3)cccc2C1=O (configuration not stated),14µM*,-7%,11%,-25%,-7%,0%
COc1ccc(Cn2c3ccc(OC)cc3c3nc4ccccc4nc32)cc1,10%,-30%,-1%,-22%,1%,0%
O=C(NC(=S)Nc1ccccn1)c1ccco1,-15%,1%,-7%,4%,56µM*,-2%
Cc1ccc(C(=O)NCCNC(=O)COc2ccc(Cl)cc2)cn1,12%,1%,2%,14%,12%,-6%
COc1ccc(Br)cc1[C@@H]1Nc2ccc(C(=O)O)cc2[C@@H]2C=CC[C@@H]21,-19%,.,0%,-3%,.,-3%
COC(=O)c1sc(N2C(=O)c3oc4ccc(C)cc4c(=O)c3C2c2ccc(O)c(OC)c2)nc1C (configuration not stated),1%,.,0%,-4%,.,-13%
CCOc1ccc(-n2c(CCc3ccccc3)n[nH]c2=S)cc1,-18%[57.1 µM],-7%,5%[57.1 µM],-11%,-14%,1%
CC1=C(C(=O)OC(C)C)C2(O)C(=O)c3ccccc3C2(O)N1 (configuration not stated),18%,?,0%,?,-17%,-2%
Nc1ncc(O)c(N)n1,.,.,.,-1%,?,.
O=C(OCC(=O)N1N=C(c2ccc(Cl)cc2)CC1c1ccco1)c1cncc(Br)c1 (configuration not stated),-71%[57.1 µM],?,-1%[2.29 µM],71µM*,.,2%
Cc1ccc(S(=O)(=O)n2ccc3c(OCCOCCSCC(NC(=O)OC(C)(C)C)C(=O)O)cccc32)cc1 (configuration not stated),-5%[57.1 µM],-24%,5%[57.1 µM],-17%,3%,20%
CC(C)c1ccc(NCCC(=O)c2ccc(Br)cc2)cc1,56µM*,-9%,-7%,-11%,-3%,0%
c1ccn2cc(-c3ccc4c(c3)OCO4)cc2c1,-48%,-13%,10%[57.1 µM],-9%,56µM*,-4%
CC(=O)N(CCC(Cc1ccccc1)c1ccco1)Cc1ccco1 (configuration not stated),?,-12%,0%,?,45µM*,-2%
CCc1ccc(NC(=O)CSc2nc3c([nH]c4ccccc43)c(=O)n2C)cc1,28%[57.1 µM],.,4%[57.1 µM],9%,.,-20%
NC(=O)Cn1cnc2c(nnn2-c2ccc(F)cc2)c1=O,9%,27µM*,0%,-18%,21%,0%
CC(C)(C)n1nnnc1C(c1cccnc1)N1CCN(C2CCCCC2)CC1 (configuration not stated),11%,4%,5%,4%,8%,-6%
CC(=O)c1ccc(NC(=O)CSc2nnc3ccc(-c4ccc(Br)cc4)nn23)cc1,13%[57.1 µM],.,-2%[57.1 µM],3%,.,-13%
SMILES,TrxR1 inh,PLK1 PBD block,TrxR1 substrate,VDR inh,Sfp inh,IDH1 R132H inh
CC1=NN(c2ccc(Br)cc2)C(=O)/C1=C/c1cccs1,1%[57.1 µM],8.4µM*,10%[57.1 µM],?,-4%,2%
Cc1ccccc1OCC(=O)Nc1ccc(S(=O)(=O)N(Cc2ccccc2)c2ccccc2)cc1,36%,.,-4%,-8%,.,2%
Cc1ccccc1-c1cc2nc(-c3ccc([N+](=O)[O-])cc3)cc(=O)n2[nH]1,-6%[57.1 µM],?,-6%[57.1 µM],-6%,-14%,10%
N#CC1=C2SCC(O)(c3ccccc3)N2C(=O)CC1c1ccccc1F (configuration not stated),-8%,-5%,-5%,9%,50µM*,3%
CCCS(=O)(=O)c1c(S(=O)(=O)CCC)c2c(C)cccn2c1C(=O)OC,25µM*,?,14%,-1%,79µM*,6%
Cc1[nH][nH]c(=O)c1C(c1ccc(Br)cc1)c1c(C)[nH][nH]c1=O,-8%,?,0%,?,3%,-7%
COc1ccc(OC)c(C2C(C#N)=C(N)Oc3c2c(C)nn3-c2cccc(Cl)c2)c1 (configuration not stated),-23%,24µM*,-7%,-8%,-2%,0%
COc1ccc(C2(CNC(=O)C(=O)Nc3ccccc3C)CCCC2)cc1OC,28%,.,6%,4%,.,1%
COc1ccc(C=NNc2ccc(S(=O)(=O)Nc3ccccc3C(=O)O)cc2[N+](=O)[O-])c(OC)c1,1%,30µM*,-9%,89µM*,.,?
Cc1ccc([C@@H]2CC=C(C(=O)O)[C@H](c3ccc(Cl)cc3)N2S(=O)(=O)c2ccccc2C)cc1,7%,21µM*,-4%,-14%,.,-9%
CC(=O)c1ccc(Nc2nc(-c3sc(C)nc3C)cs2)cc1,.,-6%,.,.,.,7%
CC(=O)n1cc(N(C(=O)CCl)c2ccc(Cl)cc2)c2ccccc21,0.71µM*,-12%,-3%,50µM*,8%,?
CCCCCCCCCC[n+]1ccc(/C=C/c2c[nH]c3ccccc23)cc1,?,.,-2%,.,.,.
CC(C)C12CN3CC(C(C)C)(CN(C1)C3c1ccc(Cl)cc1)C2=O (configuration not stated),24%,.,4%,-6%,.,0%
O=C(c1ccco1)N(CCC(c1ccccc1)c1ccco1)Cc1ccco1 (configuration not stated),?,?,-2%,?,?,-14%
CCNc1cc2c(cc1O)CCC1C2CCC2(C)C(O)CCC12 (configuration not stated),11%[11.4 µM],?,10%[11.4 µM],79µM*,.,7%
O=C(Nc1ccc2c(c1)CCC2)c1cnn2c1NC(c1ccco1)CC2C(F)(F)F (configuration not stated),16%[57.1 µM],27µM*,8%[57.1 µM],-18%,-18%,-4%
Cc1ccc(C(=O)Nc2nc(=O)n(C(=O)c3ccccc3C)s2)cc1,-7%[57.1 µM],?,-9%[57.1 µM],22µM*,0%,-26%
CC1=C(C(=O)O)N2C(=O)C(NC(=O)c3ccn(C)n3)C2SC1 (configuration not stated),13%[57.1 µM],?,0%[57.1 µM],-16%,22µM*,-3%
CCOC(=O)c1c(-c2ccccc2)oc2ccc(O)c(CN3CCOCC3)c12,?,12µM*,-5%,-21%,-8%,2%
